# L3MBTL1 inh – L3MBTL1 (human) inhibition; Potency, µM (top dose mostly 57.1 µM), for inactives: at the top dose activity, negative = inhibition, hits mostly inhibitors; Q9Y468; AlphaScreen L3MBTL1–H3K9me1 peptide binding; hit rate 0.66% among 230,000; AID 485360; note: % is set by controls: 0 for no effect and ±100 for the full control effect; nearly all actives have a fitted effect of over 60% in size
#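 AlphaScreen proximity signal between nickel-chelate acceptor and streptavidin donor beads (final 10 ug/mL) reports binding of 50 nM L3MBTL1 to 75 nM biotin-H3 K9me1 peptide; complex incubated with compounds 30 min at room temperature; cefsulodin titration as control.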
# G9a block – inhibitors of human histone lysine methyltransferase G9a. Q96KQ7. G9a H3K9 monomethylation, AlphaScreen, 2 h. Potency, µM (titrated, usually from 102 µM), inactives show top-dose activity, negative = inhibition, hits mostly inhibitors. hit rate 8.8% among 350,000; note: % is set by controls: 0 for no effect and ±100 for the full control effect; nearly all actives have a fitted effect of over 75% in size
#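 G9a (20 nM) was preincubated 15 min with compound, then reacted 2 h at room temperature with 500 nM biotin-H3K9 peptide and 20 µM SAM. Monomethyl-H3K9 detected by AlphaScreen using anti-H3K9me1 antibody.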
# BAZ2B block – BAZ2B (human) inhibition; Q9UIF8; AlphaScreen BAZ2B-H3K14Ac peptide displacement; hit rate 4.4% among 360,000; Potency, µM (titrated, usually from 114 µM), without a hit: top-dose activity change, negative = inhibition, usual class: inhibitors; note: % is set by controls: 0 for no effect and ±100 for the full control effect; nearly all actives have a fitted effect of over 60% in size
#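 AlphaScreen luminescence quantifies BAZ2B engagement of H3K14Ac peptide; the protein and biotinylated peptide are both at 50 nM final, buffer PBS pH 7.4 with 0.01% Tween-20, all steps at room temperature.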
# HP1b binding inh – inhibitors of HP1-beta chromodomain binding to methylated histone tails; P83916; AlphaScreen HP1-beta / biotin-H3K9me3 peptide binding; Potency, µM (top dose mostly 114 µM), without a hit: at the highest dose activity change, negative = inhibition, usual class: inhibitors; hit rate 0.56% among 390,000; note: nearly all actives have a fitted effect of over 70% in size
#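 AlphaScreen: HP1-beta (50 nM) preformed 30 min with biotin-H3(1-18)K9me3 peptide (50 nM) in PBS pH 7.4, 0.01% Tween-20. Compound added for 30 min at RT, then streptavidin donor/nickel chelate acceptor beads (10 ug/mL) for 30 min.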
# JMJD2A Tudor inh – JMJD2A Tudor domain (human) inhibition; O75164; AlphaScreen JMJD2A-Tudor / H3K4me3 peptide binding; Potency, µM (titrated, usually from 114 µM), inactives show at the highest dose activity change, negative = inhibition, most hits filed as inhibitors; hit rate 4.4% among 390,000; AID 504339; note: % is set by controls: 0 for no effect and ±100 for the full control effect; nearly all actives have a fitted effect of over 50% in size
# Active calls of the source: *; ? = inconclusive; . = no result shown; [ ] = remark or other dose. Most compounds without a hit are left out; they make up all but 11% or so of the library. Calls come from the whole dose curve; as a rule, active = well fitted inhibition curve with a large enough effect; inconclusive = small, poorly fitted or top-dose-only effect; inactive = no such curve, though single readings can be large or run the other way. Potency is the fitted concentration of half-maximal effect.
SMILES,L3MBTL1 inh,G9a block,BAZ2B block,HP1b binding inh,JMJD2A Tudor inh
CC(=O)n1cc(N(C(=O)CCl)c2ccccc2)c2ccccc21,1%,.,-38%,47%,-4%
Cn1c(N)c(C(=O)CN2CCc3ccccc3C2)c(=O)n(C)c1=O,-1%,8.9µM*,-12%,31%,3%
CC1(C)Cc2ccccc2C(/C(=N\Nc2cccc(Cl)c2)C(N)=O)=N1,?,?,25µM*,?,35µM*
CCOc1ccc(S(=O)(=O)N2CCC(C(=O)Nc3ccc(C)c(S(=O)(=O)N4CCOCC4)c3)CC2)cc1,.,.,.,30%,4%
Cc1cccc(Cc2c(C)[nH]c(=O)c(C#N)c2C)c1,1%,9%,89µM*,44%,-4%
O=C(CSc1n[nH]c(-c2ccccn2)n1)Nc1ccc(F)cc1,.,38%,4µM*,32%,5.6µM*
Cc1ccc(S(=O)(=O)N=Nc2c(O)[nH]c3ccccc23)cc1,.,1.6µM*,?,36%,-20%
Cc1ccc(NC(=O)N(Cc2cn(C)c3ccccc23)C2CCCCC2)cc1C,.,-11%[59 µM],.,8%,-31%
CCC(C)Sc1cc(-c2nc3ccccn3c2NC2CCCCC2)ccc1OC (stereo not given),-10%,9%[2.33 µM],?,4%,79µM*
O=C(Cn1cnc([N+](=O)[O-])n1)c1ccccc1,4%,.,4%,7%,-14%
CC1CC(C)(C)N2C(=O)C3(Nc4ccccc4S3)c3cccc1c32 (stereo not given),.,45µM*,50µM*,-2%,50µM*
Cc1nc(NC(=S)NC(=O)c2ccco2)sc1C(=O)N(C)C,.,40µM*,-1%,28%,-12%
CC(=O)c1ccc(N2CCN(C(=O)c3cn(C)c(=O)c4c3c3ccccc3n4C)CC2)cc1,.,1%[59 µM],-23%,30%,-17%
O=S(=O)(c1ccc(F)cc1)N1CCN(CC(O)COc2ccccc2F)CC1 (stereo not given),.,8.9µM*,20µM*,25µM*,7.9µM*
COc1cccc(CNC(=O)Cn2c(C)c3cnn(-c4ccccc4)c(=O)c3c2C)c1,.,8%[59 µM],1%,25%,-4%
Cc1cnc2c3c(cc(Cl)c2c1)-c1ccccc1S(=O)(=O)N3,.,.,.,-17%,20µM*
COc1cc(NC(=O)c2c(C)oc3ncnc(N4CCCCC4)c23)cc(OC)c1,.,-7%[59 µM],2%[57.1 µM],-1%,-16%
Cc1ccccc1SCC(=O)OCC(=O)Nc1ccc(N(C)C)cc1,?,13µM*,40µM*,?,45µM*
O=C(Nc1ccc(N2CCCC2)cc1)c1ccccc1[N+](=O)[O-],-3%,13µM*,-38%,25%,-7%
Cc1ccc(-n2nnnc2CNC(=O)c2ccccc2F)cc1C,.,-2%[59 µM],3%,29%[57 µM],0%
O=c1c(=O)n(-c2ccccc2)ccn1Cc1c(F)cccc1Cl,.,-4%[59 µM],?,21%,-31%
O=C1C=C(c2ccc(-c3ccccc3)cc2)C[C@@H](c2ccc3c(c2)OCO3)C1,5%,5%[0.501 µM],2%,33%,-11%
COc1ccccc1NC(=O)c1cc2ccccc2o/c1=N\O,4%,14µM*,79µM*,-7%,?
CC(=O)Nc1ccc2nc(SCCOc3ccccc3Cl)sc2c1,.,6%[59 µM],-1%,35%,-14%
COc1cccc(CNC(C)C(=O)Nc2ccc3c(c2)OCCO3)c1 (stereo not given),.,45µM*,?,?,3.2µM*
SMILES,L3MBTL1 inh,G9a block,BAZ2B block,HP1b binding inh,JMJD2A Tudor inh
COc1cccc(-n2c(=O)[nH]cc(C(=O)Nc3ccc(NC(C)=O)cc3)c2=O)c1,5%,45µM*,-7%,42%,-23%
Cc1ccc(S(=O)(=O)N2CCN(C(=O)CCOc3ccccc3C)CC2)cc1C,-4%,-51%,11%,23%,-5%
CN1CCc2c(sc3c2c(=O)n(-c2ccc(Cl)cc2)c2nncn32)C1,0%,?,-10%,74%,-24%
Cc1ccc(S(=O)(=O)c2nc(S(C)(=O)=O)sc2NCc2ccccc2)cc1,.,-19%[59 µM],-4%,16%,-23%
COc1ccc(N2CCN(CC(O)COc3ccc(F)cc3)CC2)cc1 (stereo not given),.,16µM*,?,-8%,?
CCc1c(C)sc(NC(=O)Cn2nc(C(F)(F)F)c3c2CCCC3)c1C#N,-3%,14µM*,10%,-10%,4%
O=C(Oc1cccc(C(=S)N2CCOCC2)c1)c1ccccc1,.,7.1µM*,-9%,?,-30%
COc1cccc(-c2cncnc2NCc2cccs2)c1,.,8%[0.501 µM],.,.,.
O=C(CCn1c(=O)c2sccc2n(Cc2cccc(F)c2)c1=O)NCc1ccc2c(c1)OCO2,.,6%[59 µM],4%,17%,-7%
O=C(/C=C/c1cccs1)NC(=S)NNC(=O)c1ccccc1O,35µM*,10µM*,?,6%,79µM*

# Screening results deposited in PubChem BioAssay by National Center for Advancing Translational Sciences (NCATS).
